Screen size: about 3,600 compounds; about 900 (25%) were called active. A selection follows. Results with a measured potency or affinity are listed apart. Values without a mark were called inactive. How the calls were made is not given here.
biological target: Protein Tat (Human immunodeficiency virus type 1 group M subtype B (isolate HXB2)) (UniProt P04608); assay: inhibitors of Tat binding to TAR RNA, dose response, counter-screen for Vif-APOBEC3G degradation inhibitor project, biochemical, fluorescence polarization, FAM-labeled TAR RNA (AID 1117361); conditions: outcome: dose series up to 100 µM unless noted; series mostly up to 100 µM; inhibition: at the top concentration

SMILES	outcome	inhibition
Cc1nc(NCc2ccccc2)c2cc[nH]c2n1	inactive	–
Cc1cc(C)n(CC(O)CN2c3ccccc3Sc3ccccc32)n1 (stereo not drawn)	inactive	–
CC1CCCCN1Cc1ccc(N(C)C)cc1 (stereo not drawn)	–	2.7%
O=C(NN=C1CCCC1)C(=O)Nc1cccc(C(F)(F)F)c1	inactive	–
O=C(Nc1cccc(C(F)(F)F)c1)c1cccnc1NCCc1ccccc1	inactive	–
Cc1ccc(C(=O)Nc2cccnc2)cc1NC(=O)c1ccco1	inactive	–
O=C(Nc1ccccc1)c1ccc2nc(-c3ccco3)c(-c3ccco3)nc2c1	inactive	–
COC(=O)C1=C(C)Nc2ncnn2C1c1ccc(OC(=O)c2ccccc2)cc1 (stereo not drawn)	–	7.43%
CC(=O)c1ccccc1NC(=O)COC(=O)CN1C(=O)C2CCCCC2C1=O (stereo not drawn)	–	3.3%
COCCn1c(-c2ccc(OC)cc2)nc2ccccc21	inactive	–
N#Cc1cn(CCOc2ccccc2F)c2ccccc12	inactive	–
Cc1ccc(C(=O)N2c3ccc(F)cc3CCC2C)o1 (stereo not drawn)	–	10.9%
CC(Cc1c[nH]c2ccccc12)C(=O)NCc1ccco1 (stereo not drawn)	–	5.68%
COC(=O)COc1ccc(S(=O)(=O)NCc2ccco2)cc1Cl	–	0.68%
CN(C)CCNc1oc(COc2ccc(Cl)cc2)nc1C#N	–	11.6%
O=C(NNC(=O)c1cc(OCC(F)(F)F)ccc1OCC(F)(F)F)c1cccc(C(F)(F)F)c1	inactive	–
Cc1cc(-n2c(C)cc(C(=O)COC(=O)CN=C3NS(=O)(=O)c4ccccc43)c2C)no1	–	11.5%
O=C1CCCC2=C1C(c1ccsc1)CC(=O)N2c1ccccc1 (stereo not drawn)	–	7.43%
COC(=O)C1(C(=O)OC)NOC2C(=O)N(c3ccccc3)C(=O)C21 (stereo not drawn)	–	0.68%
O=C(c1cccc(S(=O)(=O)N2CCCC2)c1)N1CCOCC1	inactive	–
COc1ccc(OCCOC(=O)c2cc(S(=O)(=O)N3CCOCC3)c(Cl)cc2Cl)cc1	–	5.01%
COc1ccc(CN2CCSCC2)cc1C	–	2.34%
O=[N+]([O-])c1c(Nc2ccccc2O)cc(Cl)c2nonc12	inactive	–

SMILES	outcome	inhibition
O=C(O)c1cc(Nc2cc(Cl)c3nonc3c2[N+](=O)[O-])ccc1O	inactive	–
CCC(=O)OCCNc1cc(Sc2nc3ccccc3[nH]2)c2nonc2c1[N+](=O)[O-]	–	8.25%
CN(CCO)c1cc(Sc2nc3ccccc3s2)c2nonc2c1[N+](=O)[O-]	inactive	–
C=CCSc1nnc(-c2ccc(Cl)cc2Cl)o1	inactive	–
O=C1N=NC2=C1c1c3ccccc3c(O)n1CC2	inactive	–
N#CC1=C(Nc2ccccc2)SC=C(c2ccc(Br)cc2)N=C1N1CCOCC1	–	18.2%
Cc1onc(-c2ccccc2Cl)c1C(=O)N1CCN(c2cccc(Cl)c2)CC1	inactive	–
COc1ccc(CC(=O)OCn2nnc3ccccc3c2=O)cc1	inactive	–
CC(NC(=O)CN(C)Cc1nc2ccccc2c(=O)[nH]1)c1ccccc1 (stereo not drawn)	–	0.68%
Cc1ccc(CNC(=O)C2CCCN(S(=O)(=O)c3cnc[nH]3)C2)cc1 (stereo not drawn)	inactive	–
COCCn1c(SCC(=O)N2CCC(C)CC2)nc2ccccc2c1=O	inactive	–
COc1ccc(/C=N/NC(=O)CNc2n[nH]c(=O)[nH]c2=O)cc1OC	–	28%
O=C(Nc1nc2n(n1)C(c1ccccc1)CC(c1ccc(Cl)cc1)N2)c1ccco1 (stereo not drawn)	–	2.7%
Cc1nc2nc(-c3ccccc3)cn2nc1C	–	20.9%
COc1cccc(-c2nc3cc(C)ccc3o2)c1	–	4.73%
CON(c1nc(N(C)C)nc(N(C)C)n1)S(=O)(=O)c1ccccc1Cl	–	1.35%
O=S(=O)(c1ccc(Cl)s1)N1CCN(Cc2ccccc2)CC1	–	8.11%
O=C(Cn1nc(-c2ccc(Cl)cc2)ccc1=O)NCc1ccc2c(c1)OCO2	inactive	–
CC1CCN(Cc2cnc(Cl)s2)CC1	–	4.05%
CCCCSc1nc2sc3c(c2c(=O)[nH]1)CCC3	inactive	–
CCn1c(SCC(=O)OC)nc2sc3c(c2c1=O)CCC3	–	1.67%
Cc1nn(C)cc1CNC(=O)C1C2CCC(C2)C1C(=O)O (stereo not drawn)	inactive	–
CCN1C(=O)CS/C1=C(\C#N)S(=O)(=O)c1ccccc1	inactive	–

SMILES	outcome	inhibition
Clc1ccc(CSCCc2ccncc2)cc1	inactive	–
COC1=C(Br)C(=O)c2nc(C)ccc2C1=O	inactive	–
COC1=C(N)C(=O)c2nc(C)ccc2C1=O	–	19.7%
CCOC(=O)C1(Cc2ccc(OC)cc2)CCN(C(=O)Cc2cccnc2)CC1	–	1.65%
COC(=O)C(Cc1c[nH]c2ccccc12)NC(=O)C(C)C (stereo not drawn)	inactive	–
Cc1ccc(CNC(=O)CCC2CCCN(Cc3cc4ccccc4o3)C2)o1 (stereo not drawn)	–	14.8%
Cc1ccc(CCNC(=O)C2CCCN(S(=O)(=O)c3c(C)noc3/C=C/N(C)C)C2)cc1 (stereo not drawn)	inactive	–
Cc1ccc(S(=O)(=O)c2c(N)n(NC(=O)C3CC3)c3nc4ccccc4nc23)cc1	inactive	–
Cc1ccc(C)c(CN2C(=O)C(C)Oc3ccc(C)cc32)c1 (stereo not drawn)	inactive	–
CC1(C)Cc2c(c(=S)nc(-c3ccccc3)n2CCCN2CCOCC2)CO1	–	0.68%
C=CCN=c1scc(C)n1/N=C/c1ccc(O)c(O)c1	–	3.3%
COc1ccc(Cl)cc1N(CC(=O)Nc1ccc2c(c1)OCO2)S(C)(=O)=O	inactive	–
COC(=O)c1cccc(NC(=O)NC2CCCN2S(=O)(=O)c2ccc(Cl)cc2)c1 (stereo not drawn)	–	1.35%
CS(=O)(=O)N(C(=O)NC(=O)NC1CCS(=O)(=O)C1)C1CCCCC1 (stereo not drawn)	inactive	–
COc1ccc(C2CC(=O)Nc3cc(C)c(C)cc32)c(OC)c1OC (stereo not drawn)	–	18.9%
CC(C(=O)N1CCOCC1)(c1ccccc1)c1ccccc1	–	2.03%
CC(=O)c1ccc(Nc2nc(=O)c3cccnc3s2)cc1	inactive	–
CN(C)c1ccc(C=c2c3cc([N+](=O)[O-])ccc3n3c2cc(-c2ccccc2)[n+]3C)cc1	inactive	–
NNC(=S)Nc1ccc(Cl)cc1	inactive	–
CC(=O)c1ccc(N2CCN(C(=O)c3ccc4c(c3)OCO4)CC2)cc1	–	5.68%
O=C(NCCS(=O)CCNC(=O)C(F)(F)F)C(F)(F)F	inactive	–
Cc1onc(-c2ccccc2)c1C(=O)NCC1COc2ccccc2O1 (stereo not drawn)	inactive	–
CC(=O)Cc1nsc(Nc2ccc3c(c2)OCCO3)n1	–	2.05%

SMILES	outcome	inhibition
O=C(NN(C(=O)c1ccccc1)c1ccccc1)c1ccccc1	–	1.65%
CC(NC(=O)C1C(=O)N(CCO)C2(C)CC1c1ccccc1O2)c1ccccc1 (stereo not drawn)	–	7.43%
CN1OC[C@@H]2CN(C(=O)C(C)(C)C)[C@H](c3cccc(Oc4ccccc4)c3)C[C@@H]21	–	11.7%
O=C(c1cc(COc2cccc3cccnc23)on1)N1CCC[C@H]1CO	–	6.35%
C=CCc1cc(Cl)ccc1OC(=O)Nc1cccc(Cl)c1	–	7.42%
COc1ccc2[nH]c3c(N4CCC(O)(c5cccc(C(F)(F)F)c5)CC4)ncnc3c2c1	inactive	–
Clc1ccc(CSc2snnc2-c2ccccc2)c(Cl)c1	inactive	–
Cc1ccc(CSc2nnc(-c3ccco3)o2)cc1	inactive	–
CCCCN(CCCC)CCCN1CC(=O)N2[C@@H](Cc3c([nH]c4ccccc34)C2(C)C)C1=O	–	1%
CC(C)Cn1c(=O)[nH]c2ccccc21	inactive	–
COc1ccc(CCN=C(N)NS(=O)(=O)c2ccc(C)cc2)cc1	–	5.46%
O=C(NCc1ccco1)c1sc2cccc(F)c2c1Cl	–	23%
CCN(CC)C(=O)Cn1cnc2sc(C(=O)Nc3cc(OC)c(OC)c(OC)c3)c(C)c2c1=O	inactive	–
CCc1ccc(NC(=O)CCNS(=O)(=O)c2cccc3nonc23)cc1	inactive	–
Cc1cc(NC(=O)CSc2nnc(-c3ccncc3)n2N)ccc1Br	–	8.19%
COc1ccc(NC(=O)c2ccc(S(=O)(=O)N3CCOCC3)o2)cc1	–	1.65%
CCN(CC)c1ccc(NC(=O)c2ccc(Br)o2)cc1	–	6.82%
O=C(O)Cn1c(=O)c2c(c3ccccc31)CCC2	inactive	–
CS(=O)(=O)N1CCN(c2ccccc2NC(=O)CSc2ccc(Cl)cc2)CC1	inactive	–
Cn1cccc1Cc1nnc(SCC(N)=O)n1CCc1ccccc1	–	28%
CC[C@H](C)[C@H](NC(N)=O)C(=O)NCCc1ccc(OC)cc1	inactive	–
Cc1c(C)n(CC(O)CN2CCCCCC2)c2ccccc12 (stereo not drawn)	–	2.73%
CC1CCc2c(sc3ncn4c(SCC(=O)NCc5ccco5)nnc4c23)C1 (stereo not drawn)	–	2.03%

SMILES	outcome	inhibition
Cc1ccc(-n2c(SCC(=O)NCc3ccco3)nc3c([nH]c4ccccc43)c2=O)cc1	inactive	–
CCn1c(Cc2c(C)[nH]c3ccccc23)n[nH]c1=S	–	20.5%
COc1ccc(-c2noc(Cc3cccs3)n2)cc1	–	4.09%
O=C(/C=C/c1ccc(O)c(O)c1)c1ccc(S(=O)(=O)N2CCCCCC2)cc1	–	19%
CCCNS(=O)(=O)c1ccc(NC(=O)c2ccccn2)cc1	–	1.36%
CC(C)(C)c1ccc(C(=O)Oc2ccc3c(c2)OCC3=O)cc1	–	2.34%
O=C1/C(=C\c2ccco2)CCC/C1=C\c1ccco1	–	16.8% [at 50 µM]
C=CCNC(=S)NNC(=O)c1ccccc1	inactive	–
COc1ccc(N/N=C(\C#N)C(=N)SCc2ccccc2)cc1	inactive	–
CC1(C)Cc2cccc(OCC(O)CN3CCN(c4ccccn4)CC3)c2O1 (stereo not drawn)	inactive	–
O=C1CNC(=O)/C1=C/c1ccc(Br)cc1	inactive	–
CC1CC(C)CN(C(=O)COC(=O)CNS(=O)(=O)/C=C/c2ccccc2)C1 (stereo not drawn)	–	4.73%
CCS(=O)(=O)N1CCN(C(=O)c2cccc3ccccc23)CC1	inactive	–
CN(C)CCCNC(NC(=O)c1cccs1)C(Cl)(Cl)Cl (stereo not drawn)	–	4.09%
Cc1nc2c3ccccc3n(CC(=O)c3ccc(F)cc3)c(=O)n2n1	–	4.09%
O=C(NC(=S)N1CCN(c2c(Cl)cccc2[N+](=O)[O-])CC1)c1cccs1	inactive	–
COc1cc2c(cc1NC(=O)CC1SC(N3CCCC3)=NC1=O)oc1ccccc12 (stereo not drawn)	–	1.35%
O=S(=O)(c1ccc2nc(-c3ccco3)c(-c3ccco3)nc2c1)N1CCOCC1	inactive	–
COc1ccc(C(=O)Nc2cccc(C(=O)N3CCN(C)CC3)c2)cc1	–	29.3%
COc1ccc2nc(N3CCN(C(=O)c4ccc5ncsc5c4)CC3)sc2c1	inactive	–
COc1ccc(N2CCN(C(=O)c3ccc(C)c(Cl)c3)CC2)cc1	–	16.2%

— PubChem BioAssay AID1117361 (Southern Research Institute, 2015)
